The test has as its target T1, NKX2-6 (Homo sapiens, UniProt A6NCS4 118-204, R150C).
T1 sequence: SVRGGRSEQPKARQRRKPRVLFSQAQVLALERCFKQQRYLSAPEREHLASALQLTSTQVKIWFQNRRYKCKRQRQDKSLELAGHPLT
Description: PBM; 200 nM protein, PBS. Conditions: dsDNA, one strand shown.
Regarding GATCCGAC, the binding signal was 9.56 upbm affinity estimate (log intensity, higher = more binding, comparable within an allelic series).

As for CTACTTTA, the binding signal was 11 upbm affinity estimate (log intensity, higher = more binding, comparable within an allelic series). In the case of ACGGGGTC it was 9.58 upbm affinity estimate (log intensity, higher = more binding, comparable within an allelic series). As for GGTCAGAC, the binding signal was 9.52 upbm affinity estimate (log intensity, higher = more binding, comparable within an allelic series). Turning to AAACGGCC, the binding signal is 9.82 upbm affinity estimate (log intensity, higher = more binding, comparable within an allelic series). For the sequence CCCCAACC, the binding signal is 9.37 upbm affinity estimate (log intensity, higher = more binding, comparable within an allelic series).

As for GACCTGGC, the binding signal was 9.43 upbm affinity estimate (log intensity, higher = more binding, comparable within an allelic series). Turning to CCGGTAGG, the binding signal is 9.6 upbm affinity estimate (log intensity, higher = more binding, comparable within an allelic series). In the case of CGCCCCGC it was 9.59 upbm affinity estimate (log intensity, higher = more binding, comparable within an allelic series); in that of ACCTCCCC, 9.56 upbm affinity estimate (log intensity, higher = more binding, comparable within an allelic series); in that of CCCGCAGC, 9.3 upbm affinity estimate (log intensity, higher = more binding, comparable within an allelic series). With AAAAAGTG, the binding signal was 11.2 upbm affinity estimate (log intensity, higher = more binding, comparable within an allelic series). In the case of GGGGCCAC it was 9.87 upbm affinity estimate (log intensity, higher = more binding, comparable within an allelic series); in that of CCCTGCCA, 9.63 upbm affinity estimate (log intensity, higher = more binding, comparable within an allelic series); in that of CAAGAGGG, 10.9 upbm affinity estimate (log intensity, higher = more binding, comparable within an allelic series). Regarding ATACTTGG, the binding signal is 10.8 upbm affinity estimate (log intensity, higher = more binding, comparable within an allelic series).

Turning to AGCCCCTG, the binding signal was 9.59 upbm affinity estimate (log intensity, higher = more binding, comparable within an allelic series). In the case of CACTTCCA, the binding signal is 11 upbm affinity estimate (log intensity, higher = more binding, comparable within an allelic series). In the case of GGGGAACC it was 9.63 upbm affinity estimate (log intensity, higher = more binding, comparable within an allelic series); in that of CACGCCAG, 9.43 upbm affinity estimate (log intensity, higher = more binding, comparable within an allelic series). In the case of AAGAAGTG it was 11.2 upbm affinity estimate (log intensity, higher = more binding, comparable within an allelic series); in that of CAAGTGGA, 11.6 upbm affinity estimate (log intensity, higher = more binding, comparable within an allelic series); in that of GCGGACCA, 9.48 upbm affinity estimate (log intensity, higher = more binding, comparable within an allelic series). In the case of CGGGCGGA it was 9.09 upbm affinity estimate (log intensity, higher = more binding, comparable within an allelic series).

Consider ACCGACGC, for which the binding signal is 9.5 upbm affinity estimate (log intensity, higher = more binding, comparable within an allelic series). Turning to AAGCCCCC, the binding signal was 9.33 upbm affinity estimate (log intensity, higher = more binding, comparable within an allelic series). CGCCAACC: the binding signal was 9.44 upbm affinity estimate (log intensity, higher = more binding, comparable within an allelic series). In the case of AACGGGAC it was 9.62 upbm affinity estimate (log intensity, higher = more binding, comparable within an allelic series).

For GACGCCCC, the binding signal was 9.56 upbm affinity estimate (log intensity, higher = more binding, comparable within an allelic series). On to AGAGTGGA, for which the binding signal is 11 upbm affinity estimate (log intensity, higher = more binding, comparable within an allelic series). Regarding AGGCACCC, the binding signal was 9.55 upbm affinity estimate (log intensity, higher = more binding, comparable within an allelic series). Turning to CGCCCGTC, the binding signal is 9.36 upbm affinity estimate (log intensity, higher = more binding, comparable within an allelic series). CTTGCCGC: the binding signal is 9.53 upbm affinity estimate (log intensity, higher = more binding, comparable within an allelic series). For CACAGGCG, the binding signal is 9.43 upbm affinity estimate (log intensity, higher = more binding, comparable within an allelic series). In the case of AACCGCCC it was 9.72 upbm affinity estimate (log intensity, higher = more binding, comparable within an allelic series).

Take ATCACCCG: the binding signal was 9.63 upbm affinity estimate (log intensity, higher = more binding, comparable within an allelic series). Take TCACTCAA: the binding signal is 10.9 upbm affinity estimate (log intensity, higher = more binding, comparable within an allelic series). Regarding ACCCGGCA, the binding signal was 9.55 upbm affinity estimate (log intensity, higher = more binding, comparable within an allelic series). Turning to CACTCTCA, the binding signal is 10.9 upbm affinity estimate (log intensity, higher = more binding, comparable within an allelic series). As for CGCCTACA, the binding signal was 9.72 upbm affinity estimate (log intensity, higher = more binding, comparable within an allelic series).
